Screens: PubChem, National Center for Advancing Translational Sciences (NCATS)
Most compounds without a hit are left out; they make up all but 3.2% or so of the library.
AMA1 RON2 block: inhibitors of Plasmodium falciparum AMA1-RON2 interaction | AlphaScreen AMA1-biotinylated RON2 peptide binding | Potency, µM (doses to about 58.2 µM), inactives show top-dose activity change, negative = inhibition, actives largely listed as inhibitors | 0.2% of 360,000 active | AID 720542;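 note: 0% = vehicle wells and -100% = peptide control; nearly all actives have a fitted effect of over 45% in size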
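AMA1 (3D7) with his tag at 25 nM final met compounds first, then biotinylated RON2 peptide at 25 nM; detection used donor plus acceptor beads, 10 µg/mL apiece, read by AlphaScreen after 30 min at room temperature.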
AmpC no deterg: inhibitors of E. coli AmpC beta-lactamase without detergent. P00811. AmpC nitrocefin hydrolysis, absorbance 480 nm, 0.0001% Triton. Potency, µM (titrated, usually from 57.1 µM), for the others: at the highest dose activity change, negative = inhibition, usual class: inhibitors. 0.52% of 330,000 active. AID 485341;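 note: plate controls were no compound for no effect and no enzyme for full effect; nearly all actives have a fitted effect of over 20% in size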
Target sequence (P00811 whole entry, looked up): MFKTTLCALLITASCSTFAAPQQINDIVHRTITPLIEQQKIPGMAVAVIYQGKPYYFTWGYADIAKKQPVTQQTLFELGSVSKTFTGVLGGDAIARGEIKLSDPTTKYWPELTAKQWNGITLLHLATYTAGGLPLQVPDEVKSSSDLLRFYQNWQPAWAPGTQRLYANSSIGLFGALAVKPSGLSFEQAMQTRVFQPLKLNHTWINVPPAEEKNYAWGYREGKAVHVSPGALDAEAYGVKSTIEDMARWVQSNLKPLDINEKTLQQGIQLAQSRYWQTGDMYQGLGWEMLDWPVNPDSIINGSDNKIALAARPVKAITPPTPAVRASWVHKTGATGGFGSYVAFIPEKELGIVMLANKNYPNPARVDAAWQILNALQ
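AmpC (5.3 nM in the dispensed reagent) in 20 mM phosphate pH 7.0 with 0.01% (detergent screen) or 0.0001% Triton X-100 was preincubated with compounds for 15 min at room temperature. Nitrocefin was then added from an 800 uM solution, and hydrolysis was followed at 480 nm.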
RE007 growth inh: less growth of the S. pombe RE007 Vpr strain; S. pombe RE007 Vpr strain, BacTiter-Glo ATP luminescence, 24 h; Potency, µM (highest dose often 92.2 µM), for inactives: top-dose activity change, negative = less growth, most hits filed as inhibitors; 0.21% of 360,000 active; AID 651644; active = well fitted falling curve with a large enough effect; inconclusive = small, poorly fitted or top-dose-only effect; inactive = no such curve, though single readings can be large or run the other way; note: nearly all actives have a fitted effect of over 50% in size
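Fission yeast RE007 carrying one integrated HIV-1 vpr copy, seeded at OD 0.01 in PMG+AL medium with 23 nL pinned compound. Grown 24 h at 30 degrees; viability read by BacTiter-Glo luminescence after 5 min.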
AmpC inh detg: blocks E. coli AmpC beta-lactamase in detergent assay. P00811. AmpC hydrolysis of nitrocefin, absorbance 480 nm, 0.01% Triton. Potency, µM (top dose mostly 114 µM), for inactives: at the highest dose activity change, negative = inhibition, most hits filed as inhibitors. 0.041% of 370,000 active. AID 485294;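 note: 0% = no-compound wells and -100% = no-enzyme wells; nearly all actives have a fitted effect of over 25% in size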
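AmpC (5.3 nM in the dispensed reagent) in 20 mM phosphate pH 7.0 with 0.01% (detergent screen) or 0.0001% Triton X-100 was preincubated with compounds for 15 min at room temperature. Nitrocefin was then added from an 800 uM solution, and hydrolysis was followed at 480 nm.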
Sm TGR inh: S. mansoni TGR enzyme inhibition; Q962Y6; purified TGR, DTNB reduction, TNB absorbance 405 nm; Potency, µM (series often up to 114 µM), for the others: at the top dose activity change, negative = inhibition, actives largely listed as inhibitors; 3% of 360,000 active; AID 485364; note: nearly all actives have a fitted effect of over 60% in size
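Kinetic colorimetric format: TGR-catalysed, NADPH-driven DTNB reduction monitored via TNB absorbance. Enzyme dispensed at 20 nM; compound exposure 15 min at room temperature before reaction start.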
Active calls of the source: *; u = inconclusive; x = no result given. Unless noted, calls come from the whole dose curve; as a rule, active = well fitted curve in the direction sought with a large enough effect; inconclusive = small, poorly fitted or top-dose-only effect, or another doubt; inactive = no such curve, though single readings can be large; an effect the other way counts as inactive or inconclusive. Unless noted, % is set by controls: 0 for no effect and ±100 for the full control effect; potency is the fitted concentration of half-maximal effect.

SMILES	AMA1 RON2 block	AmpC no deterg	RE007 growth inh	AmpC inh detg	Sm TGR inh
COc1ccc(NC(=O)C2CCN(S(=O)(=O)c3ccc4[nH]c(=O)ccc4c3)CC2)c(OC)c1	x	x	x	3%	6%
CCOC(=O)C1=C(C)N=C2c3ccccc3C(=O)C2C1c1ccc(Cl)cc1 (stereo unspecified)	-17%	-44%	-10%	u	-9%
CCOc1ccc(N2C(=O)c3[nH]nc(-c4ccc(OC)cc4)c3C2c2cccs2)cc1 (stereo unspecified)	x	x	x	1%	-2%
Cc1c(C)[n+](=O)c2c(n1[O-])CCC2	-5%	-1%	-3%	u	-1%
CC(O)c1nc(C(C)O)n(CC(=O)c2ccccc2)n1 (stereo unspecified)	-2%	-19%	-2%	-1%	45µM*
CCOc1ccc(-c2nnc(SCC(=O)Nc3cccc(OC)c3)nc2-c2ccc(OCC)cc2)cc1	x	x	x	-6%	4%
O=C(COc1ccccc1C(=O)N/N=C\c1ccc(O)c(O)c1)N/N=C/c1ccc(O)c(O)c1	u	40µM*	-6%	u	u
Cc1occc1C(=O)n1nnc2ccccc21	-7%	x	-19%	u	u
CCCCCn1c(=O)c(F)cn(Cc2ccc(OC)c([N+](=O)[O-])c2)c1=O	12%	-1%	7%	-5%	-1%
CCc1nnc(NC(=O)c2nc(Cl)ccc2Cl)s1	-9%	4%	-7%	-11%	-6%
Cc1cccc(C(=O)Nc2ccc3c(c2)CC2(C(=O)N(C)C(=O)N(C)C2=O)C2CCCN32)c1 (stereo unspecified)	0%	70%	-9%	0%	u
Cc1ccccc1NNC(N)=S	21%	-16%	u	u	-11%
O=c1[nH]c(=O)n(Cc2ccccc2)c(O)c1C=Nc1ccc(CN2CCOCC2)cc1	-3%	6%	-1%	-12%	35µM*
O=c1c2ccccc2sn1-c1ccccc1	-7%	-33%	8.9µM*	u	6%
O=c1c2ccccc2c(-c2ccc(O)cc2)nn1-c1cccc(C(F)(F)F)c1	-2%	18µM*	x	2%	-6%
COc1ccc(N2CC(C(=O)Nc3ccccc3-c3nc(-c4ccc(C)cc4)no3)CC2=O)cc1 (stereo unspecified)	x	x	x	-5%	0%
O=C(Oc1ccc(Cl)c2cccnc12)c1cccc([N+](=O)[O-])c1	-3%	-51%	u	u	-1%
CCOC(=O)C1CCN(C(=O)Nc2ccc3nc(-c4ccco4)c(-c4ccco4)nc3c2)CC1	u	u	-22%	-4%	0.71µM*
CNC1=C([N+](=O)[O-])CC([N+](=O)[O-])=C(N2CCNCC2)N1C	5%	-22%	-22%	6%	14µM*
Cc1cc(O)c(C(=O)/C=C/c2ccc(C(C)C)cc2)c(=O)o1	78%	13µM*	0%	-5%	-12%
CC1CCC(C(=O)NNC(=O)c2cc(-c3ccco3)[nH]n2)CC1 (stereo unspecified)	39%	-22%	5%	8%	-5%
Cc1ccc2nc3c(cc(C#N)c(=O)n3-c3nnc(SCc4ccccc4Cl)s3)c(=O)n2c1	x	x	x	18%	6%
CCCCC(=O)Nc1cc(C)c(O)c(-c2nc3ncccc3o2)c1	x	x	x	3%	0%
CC1CCC(Nc2nc3c(-c4cccc(C(F)(F)F)c4)nnn3c3ccccc23)CC1 (stereo unspecified)	x	x	x	10%	7%
COCCOC(=O)C1=C(C)NC(=O)NC1c1ccc(-c2ccc(F)cc2)o1 (stereo unspecified)	-7%	-9%	-5%	1%	10µM*
Oc1ccc2ccccc2c1CN1CCOCC1	-9%	-19%	-27%	9%	0.45µM*
O=C1c2cccnc2C(Nc2cccc(F)c2)N1Cc1ccco1 (stereo unspecified)	-9%	-6%	18%	-15%	35µM*
